Compounds with a hit are over-represented: about 1.2% of the library has one in this group of screens.
HTT cytoprotect – qHTS Multiplex Assay to Identify Dual Action Probes in a Cell Model of Huntington: Cytoprotection (ATP). PC12 HTT-Q103 induced, cytoprotection, ATP luminescence, 40 h. Potency, µM (doses to about 56.4 µM), usual class: activators. 0.14% of 230,000 active. AID 1471, 2008; further: nearly all actives have a fitted effect of over 45% in size
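PC12 cells stably carrying ecdysone-inducible Htt exon 1 (Q103)–GFP were induced with 100 nM tebufenozide (final) alongside library compounds in a dose series. Cytoprotection was scored as retained ATP by ATPlite luminescence.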
GLA spleen mod – qHTS Assay for Inhibitors and Activators of Human alpha-Galactosidase From Spleen Homogenate | 0.008% of 240,000 active | human spleen homogenate, 4MU-alpha-Gal fluorescence, 40 min | Potency, µM (doses to about 80 µM), usual class: inhibitors | Alpha-galactosidase A (Homo sapiens), P06280
Target sequence (P06280 32-429 limits assumed): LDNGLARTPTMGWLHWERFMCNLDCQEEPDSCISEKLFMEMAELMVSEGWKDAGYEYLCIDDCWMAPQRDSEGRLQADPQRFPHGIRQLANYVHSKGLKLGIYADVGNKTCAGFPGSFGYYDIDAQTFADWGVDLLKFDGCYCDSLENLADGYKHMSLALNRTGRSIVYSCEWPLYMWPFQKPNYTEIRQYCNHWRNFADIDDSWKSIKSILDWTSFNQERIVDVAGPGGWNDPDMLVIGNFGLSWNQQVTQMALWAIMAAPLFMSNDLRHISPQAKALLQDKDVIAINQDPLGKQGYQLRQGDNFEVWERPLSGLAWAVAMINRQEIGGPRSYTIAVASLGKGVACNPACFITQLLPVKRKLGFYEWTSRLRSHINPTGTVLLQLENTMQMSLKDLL
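Human spleen homogenate (1 ug) as enzyme source, 4-methylumbelliferyl-alpha-D-galactopyranoside 1 mM final, citrate/phosphate pH 5.0 with 0.01% Tween-20. Compounds 40 min at 37C, NaOH/glycine stop; fluorescence Ex 365/Em 440, Hill-fit AC50.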
HTT aggregate – qHTS Multiplex Assay to Identify Dual Action Probes in a Cell Model of Huntington: Aggregate Formation (GFP); Potency, µM (top dose mostly 46.1 µM), most hits filed as inhibitors; PC12 HttQ103-GFP aggregates, Acumen cytometry, 40 h; 1.1% of 220,000 active; AID 1688, 2009; further: nearly all actives have a fitted effect of over 60% in size
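Steps: seed 1500 PC12 HTTQ103-GFP cells/well; add tebufenozide, 100 nM final; add compound titration; add ATPLite reagent; quantify GFP aggregates by laser scanning cytometry.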
GLA inh pH 4.5 – qHTS Assay for Inhibitors of Human alpha-Galactosidase at pH 4.5; Alpha-galactosidase A (Homo sapiens), P06280; purified enzyme, 4-MU-alpha-Gal fluorescence, pH 4.5; activity change, negative = inhibition, % at 105 µM; 230,000 tested, under 10 active; AID 1467, 2008
Of the large screens only hits and unclear results are named; the others gave an inactive call; ! = not active in a repeat. The call rests on the fitted dose curve; in most records, active means well fitted curve in the direction sought with a large enough effect; inconclusive means small, poorly fitted or top-dose-only effect, or another doubt; inactive means no such curve, though single readings can be large; an effect the other way counts as inactive or inconclusive.

COc1cccc2c1C(=O)c1c(O)c3c(c(O)c1C2=O)C[C@](O)(C(=O)CO)C[C@@H]3O[C@H]1C[C@H](N)[C@@H](O)[C@H](C)O1	none (no result: GLA spleen mod, GLA inh pH 4.5)
Cc1[nH]n(-c2ccccc2)c(=O)c1Sc1ccc(Cl)cc1	none
Cc1nc2cnc(N(C)C)nc2n(CCc2ccccc2)c1=O	none (no result: HTT aggregate, GLA inh pH 4.5)
CCOC(=O)C1=C(C)NC(C)=C(C(=O)OC)[C@H]1c1cccc(Cl)c1Cl	none (no result: GLA spleen mod, HTT aggregate, GLA inh pH 4.5)
O=C1C(Nc2ccccc2)=C(N2CCCCC2)C(=O)c2ccccc21	HTT aggregate inconclusive
CC(=O)[C@]1(O)Cc2c(O)c3c(c(O)c2[C@@H](O[C@H]2C[C@H](N)[C@H](O)[C@H](C)O2)C1)C(=O)c1ccccc1C3=O	HTT aggregate 0.63µM
COC(=O)C1CC1[C@H](NC(=O)c1cccnc1)c1ccccc1 (some centres not stated)	none (no result: HTT cytoprotect, HTT aggregate, GLA inh pH 4.5)
Cc1nn(Cc2ccc(Cl)cc2Cl)c(C)c1NC(=O)c1sc2ccccc2c1Cl	none
Cc1ccc(-n2nnnc2SCn2nnc3ccccc3c2=O)c(C)c1	HTT aggregate 8.9µM
Cc1cc(C)cc([N+](=O)[O-])c1	none (no result: HTT aggregate, GLA inh pH 4.5)
Cc1nc2c(-c3ccc(Cl)cc3)c(C)[nH]n2c(=O)c1Cc1ccccc1	HTT aggregate 10µM
N#Cc1cc(NC(=O)c2ccc(F)cc2)c(=O)n2c1[nH]c1ccccc12	HTT aggregate 14µM
Cc1cc(=O)c2c(O)c3c(O)cc(O)c4c5c(O)cc(O)c6c(O)c7c(=O)cc(C)c8c1c2c(c34)c(c65)c78	none (no result: HTT aggregate)
O=C(CSc1nc(-c2ccco2)cc(C(F)(F)F)n1)Nc1ccccc1C(F)(F)F	HTT cytoprotect 3.2µM, HTT aggregate inconclusive
CC(C)C[C@@H](/C=C/S(C)(=O)=O)NC(=O)[C@H](CC(C)C)NC(=O)[C@H](CC(C)C)NC(=O)OCc1ccccc1	none (no result: HTT aggregate, GLA inh pH 4.5)
Cc1ccc(C(=O)N/C(=C\c2ccc(-c3ccc(Br)cc3)o2)C(=O)NCCCN(C)C)cc1	HTT aggregate inconclusive
Cc1ccc(-n2ncc3c(NCc4ccco4)ncnc32)cc1C	HTT aggregate 0.005µM
Oc1cccc2c(NC(=S)Nc3ccc(OC(F)F)cc3)cccc12	HTT aggregate 12.6µM
COc1cccc([C@@H]2Oc3ccc(Br)cc3C(=O)[C@H]2OC(=O)N[C@H]2CCCc3ccccc32)c1	none (no result: HTT aggregate)
Cc1ccc2c(c1)NC(=O)CC(c1ccccc1)=N2	none
CN1C/C(=C/c2ccc(B(O)O)cc2)C(=O)/C(=C/c2ccc(B(O)O)cc2)C1	none (no result: HTT cytoprotect, HTT aggregate, GLA inh pH 4.5)
CC1=C(C(=O)N(C)C)C(c2cccs2)NC(=O)N1 (configuration not stated)	none
CC=C1C2C=C(C)CC1(N)c1ccc(=O)[nH]c1C2 (configuration not stated)	none (no result: HTT aggregate, GLA inh pH 4.5)
O=C(Nc1nc(-c2ccccc2)cs1)c1ccccc1NS(=O)(=O)c1ccc(F)cc1	HTT aggregate 1.78µM
Cc1ccc(C2NS(=O)(=O)N=C2N)cc1 (configuration not stated)	none
COc1ccc(-c2cc(C(F)F)n3ncc(C(=O)N4CCc5ccccc54)c3n2)cc1	HTT aggregate 1.58µM
CCN(CC)S(=O)(=O)c1cccc(-c2n[nH]c(=S)n2/N=C/c2ccc(OC(F)F)cc2)c1	HTT aggregate 22µM
CC(=O)N1CCN(c2ccc(Nc3ncnc4c3oc3ccccc34)cc2)CC1	HTT aggregate 17.8µM
O=C(CCCN1C(=O)/C(=C/c2ccccc2Cl)SC1=S)NNC(=O)c1ccc(Cl)cc1	none
CCOc1c2ccc(C(=O)NCc3cc(C(F)(F)F)cc(C(F)(F)F)c3)cc2nn1CCOC	none
COc1ccc(-[n+]2c(C)cc(/C=C3\Sc4ccccc4N3C)cc2C)cc1	HTT aggregate 1.1µM (no result: HTT cytoprotect)
Cc1c(CCC(=O)O)c(=O)n2c([nH]c3ccccc32)c1C#N	GLA spleen mod inconclusive, GLA inh pH 4.5 inconclusive
COCCOC(=O)C1=C(C)NC(C)=C(C(=O)OC/C=C/c2ccccc2)C1c1cccc([N+](=O)[O-])c1 (configuration not stated)	HTT aggregate inconclusive (no result: GLA inh pH 4.5)
CC1=C(C(=O)N(C)C)C(c2cccc(Cl)c2)NC(=O)N1 (configuration not stated)	HTT aggregate 3.98µM
COc1ccc(CCNC(=S)N2CCC(Cc3ccccc3)CC2)cc1OC	HTT aggregate 22µM, GLA inh pH 4.5 inconclusive
Cc1ccc(S(=O)(=O)NCc2ccc(C(=O)N3CCN(c4ccccn4)CC3)cc2)cc1	none
CCc1c(C)nc2ncnn2c1Nc1ccc(C#N)c(Cl)c1	HTT aggregate 12.6µM
O=C(Nc1nncs1)c1cc2c(s1)CCC2	none
COc1ccc(-n2c(C)nc3c(cnn3-c3ccc(Cl)cc3)c2=O)cc1	HTT aggregate 12.6µM
CC(=O)[C@@H]1CC[C@@H]2[C@@H]3CC=C4C[C@H](OS(=O)(=O)O)CC[C@@]4(C)[C@H]3CC[C@]21C	none (no result: GLA spleen mod, HTT aggregate, GLA inh pH 4.5)
COC(=O)Cn1cnc2c(cnn2-c2ccccc2)c1=O	none
Clc1ccc(-n2ncc3c(NCc4cccs4)ncnc32)cc1	HTT aggregate inconclusive
CC(C)(C)c1ccc(N2C[C@@H](COc3ccc(C(=O)O)cc3)CC2=O)cc1	none (no result: HTT cytoprotect, HTT aggregate, GLA inh pH 4.5)
CC(=O)OC[C@@H]1O[C@@H](O/N=C2/C[C@@H](O)[C@@H](O)[C@@H]3[C@@H]4C(=O)N(C(C)(C)C)C(=O)[C@H]4CC[C@H]23)[C@H](OC(C)=O)[C@H](OC(C)=O)[C@@H]1OC(C)=O	HTT cytoprotect inconclusive (no result: HTT aggregate, GLA inh pH 4.5)
Cc1csc(NC(=O)CCCc2cccs2)n1	none
COc1ccc(C2C3=C(CC(C)(C)CC3=O)Oc3ncn(Cc4ccccc4)c(=N)c32)cc1 (configuration not stated)	HTT cytoprotect 3.98µM
CN(C)C(=O)c1ccc(-c2cncnc2-n2ccnc2)cc1	none (no result: HTT aggregate, GLA inh pH 4.5)
CCCC(=O)NC(c1cccs1)c1cc(Cl)c2cccnc2c1O (configuration not stated)	none
CCOC(=O)[C@@H](N)CS	none (no result: GLA spleen mod, GLA inh pH 4.5)
CCOC(=O)CCCSc1nnc(CCCCCN2C(=O)c3cccc4cccc(c34)C2=O)o1	HTT cytoprotect 2.5µM, HTT aggregate inconclusive
Cc1ccccc1C(=O)Nc1cccc(C(=O)N/N=C/c2cc(Cl)cc([N+](=O)[O-])c2O)c1	HTT aggregate 2.82µM
CC[C@H](C)[C@H](NC(=O)[C@H](Cc1cnc[nH]1)NC(=O)[C@@H](NC(=O)[C@H](CCCNC(=N)N)NC(=O)[C@H](CCCCN)NC(=O)[C@H](CCCNC(=N)N)NC(=O)[C@H](CCCCN)NC(=O)[C@@H](N)CC(N)=O)[C@@H](C)CC)C(=O)NCC(=O)N1CCC[C@H]1C(=O)NCC(=O)N[C@@H](CCCNC(=N)N)C(=O)N[C@@H](C)C(=O)N[C@@H](Cc1ccccc1)C(=O)N[C@@H](Cc1ccc(O)cc1)C(=O)N[C@H](C(=O)N[C@H](C(=O)N[C@@H](CCCCN)C(=O)N[C@@H](CC(N)=O)C(=O)N[C@H](C(=O)N[C@H](C(=O)NCC(=O)N[C@H](C(=O)N[C@H](C(=O)N[C@@H](CS)C(=O)O)[C@@H](C)CC)[C@@H](C)O)[C@@H](C)CC)[C@@H](C)CC)[C@@H](C)O)[C@@H](C)O	none (no result: HTT cytoprotect, HTT aggregate, GLA inh pH 4.5)
Cc1nc(NC(=O)CSc2nnnn2Cc2ccccc2)sc1C	HTT aggregate inconclusive
Cc1ccc(-n2nc3c([n+]2[O-])CCc2c-3no[n+]2[O-])cc1	HTT cytoprotect inconclusive, HTT aggregate 12.6µM
COc1cccc(/C=N/Nc2nc(Nc3ccccc3)nc(-n3nc(C)cc3C)n2)c1O	HTT aggregate 1.12µM

From PubChem BioAssay
